BAZ2B block: inhibitors of human BAZ2B bromodomain | AlphaScreen BAZ2B-H3K14Ac peptide displacement | Potency, µM (top dose mostly 114 µM), actives largely listed as inhibitors | Q9UIF8 | AID 504333 | actives 4.4% (n = 360,000); further: nearly all actives have a fitted effect of over 60% in size
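Compounds, titrated to a top concentration of 110 uM, were incubated 30 min at room temperature with preformed BAZ2B/acetyl-K14 H3 peptide complex (50 nM each). Proximity signal was measured by AlphaScreen after 20 min with beads.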
L3MBTL1 inh: L3MBTL1 (human) inhibition; AlphaScreen L3MBTL1–H3K9me1 peptide binding; actives 0.66% (n = 230,000); Potency, µM (series often up to 57.1 µM), most hits filed as inhibitors; Q9Y468; AID 485360; further: nearly all actives have a fitted effect of over 60% in size
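AlphaScreen assay: L3MBTL1 (50 nM final) was preincubated 30 min at room temperature with biotinylated H3(1-15)K9me1 peptide (75 nM final), then 30 min with library compounds; streptavidin donor and nickel chelate acceptor beads (10 ug/mL final) added, 30 min dark.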
JMJD2A Tudor: inhibitors of human JMJD2A Tudor domain. O75164. actives 4.4% (n = 390,000). AlphaScreen JMJD2A-Tudor / H3K4me3 peptide binding. Potency, µM (series often up to 114 µM), usual class: inhibitors. AID 504339; further: nearly all actives have a fitted effect of over 50% in size
G9a block: blocks human histone lysine methyltransferase G9a; Q96KQ7; actives 8.8% (n = 350,000); Potency, µM (highest dose often 102 µM), hits mostly inhibitors; AID 504332; G9a H3K9 monomethylation, AlphaScreen, 2 h; further: nearly all actives have a fitted effect of over 75% in size
Target sequence (Q96KQ7 913-1193 limits assumed): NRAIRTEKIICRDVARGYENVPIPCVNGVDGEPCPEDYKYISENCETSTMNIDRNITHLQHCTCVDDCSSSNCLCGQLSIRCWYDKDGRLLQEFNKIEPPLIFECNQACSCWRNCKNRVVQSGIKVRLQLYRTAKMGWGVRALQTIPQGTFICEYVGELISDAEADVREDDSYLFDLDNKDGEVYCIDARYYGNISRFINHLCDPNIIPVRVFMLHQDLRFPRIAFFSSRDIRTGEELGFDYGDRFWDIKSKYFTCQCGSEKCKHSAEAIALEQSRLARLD
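Compounds were preincubated with 20 nM G9a for 15 min, after which biotinylated H3K9 peptide (500 nM) and SAM (20 uM) started a 2 h room-temperature reaction. Monomethylated product was quantified by antibody-based AlphaScreen chemiluminescence.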
HP1b binding inh: inhibitors of HP1-beta chromodomain binding to methylated histone tails. AlphaScreen HP1-beta / biotin-H3K9me3 peptide binding. P83916. actives 0.56% (n = 390,000). AID 540317. Potency, µM (highest dose often 114 µM), usual class: inhibitors; further: nearly all actives have a fitted effect of over 70% in size
Target sequence (P83916 whole entry, looked up): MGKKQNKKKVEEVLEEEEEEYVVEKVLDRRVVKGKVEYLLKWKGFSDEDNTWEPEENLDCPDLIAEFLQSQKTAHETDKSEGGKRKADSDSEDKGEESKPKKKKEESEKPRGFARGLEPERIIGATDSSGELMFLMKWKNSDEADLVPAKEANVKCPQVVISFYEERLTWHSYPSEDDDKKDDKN
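Compound inhibition of the preformed complex between 50 nM HP1-beta and 50 nM biotinylated H3K9me3 peptide was read by AlphaScreen. Buffer was PBS pH 7.4 with 0.01% Tween-20. Incubations ran 30 min at room temperature, with 10 ug/mL donor/acceptor beads.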
Each line names hits and unclear results; the compound was inactive in the other large screens. Only some compounds are listed: those with a hit (about 11% of all), similar ones and a draw of the others. The call rests on the fitted dose curve; in most records, active means well fitted inhibition curve with a large enough effect; inconclusive means small, poorly fitted or top-dose-only effect; inactive means no such curve, though single readings can be large or run the other way.

Cc1nn(C)c(C)c1S(=O)(=O)N(CC(=O)NCCc1ccc(Cl)cc1)c1ccc(C(C)C)cc1	none (no result: L3MBTL1 inh)
O=C(O)/C=C/c1ccc([N+](=O)[O-])o1	BAZ2B block 56µM, L3MBTL1 inh inconclusive, JMJD2A Tudor 35µM, G9a block 22µM, HP1b binding inh 50µM
O=S(=O)(c1ccccc1)N1N=C(c2ccc(Br)cc2)CC1c1ccco1 (stereo unspecified)	JMJD2A Tudor 15.8µM, G9a block inconclusive (no result: L3MBTL1 inh)
O=C(NCCc1ccccc1)c1ccc(CSc2nc3cccnc3n2Cc2ccccc2)cc1	JMJD2A Tudor inconclusive (no result: L3MBTL1 inh)
O=C(/C=N/O)NCCCN1CCCCCC1	BAZ2B block 50.1µM, JMJD2A Tudor inconclusive, G9a block 44.7µM (no result: L3MBTL1 inh)
COc1ccc(N2CCN(C(=O)CCc3ccc(S(=O)(=O)NCC(C)C)cc3)CC2)cc1	G9a block 7.1µM
CCN1C(=O)/C(=C2\SC(=S)N(NC(=O)c3ccccc3O)C2=O)c2ccccc21	BAZ2B block 25µM, L3MBTL1 inh inconclusive, JMJD2A Tudor 1.8µM, G9a block 16µM, HP1b binding inh 22µM
CCOc1ccc(CCNC(=O)CN2C(=O)COc3ccc(S(=O)(=O)N4CCC(C)CC4)cc32)cc1	none (no result: L3MBTL1 inh)
NC(=O)CC(NC(=O)Cc1ccc(Br)cc1)c1ccc(NCc2ccccn2)c([N+](=O)[O-])c1 (stereo unspecified)	BAZ2B block 79µM, JMJD2A Tudor inconclusive (no result: L3MBTL1 inh)
CCc1ccc(CN(C)CCc2ccccn2)cc1	BAZ2B block 44.7µM, JMJD2A Tudor 3.98µM, G9a block inconclusive, HP1b binding inh inconclusive
COc1ccc(F)cc1S(=O)(=O)NCC(c1ccco1)S(=O)(=O)c1cccs1 (stereo unspecified)	none (no result: L3MBTL1 inh)
CCN(CC)c1ccc(CN(C(=O)c2cccs2)C2CCS(=O)(=O)C2)cc1 (stereo unspecified)	BAZ2B block inconclusive, JMJD2A Tudor inconclusive, G9a block 40µM (no result: L3MBTL1 inh)
O=C(O)c1cccc(Nc2nc(-c3ccccc3)nc3ccccc23)c1	BAZ2B block inconclusive, G9a block 56.2µM (no result: L3MBTL1 inh)
COc1ccc(CCNC(=O)Cn2c(=O)nc(-c3ccccc3)c3ccccc32)cc1OC	none (no result: L3MBTL1 inh)
COc1ccccc1CCNC(=O)CCc1c(C)c2cc3c(C)coc3cc2oc1=O	none (no result: L3MBTL1 inh)
COCCNC(=O)CSc1nc2nn(-c3ccccc3)c(=O)c-2c2n1CCCCC2	JMJD2A Tudor 56µM
CC(C)c1ccc(N2C(=O)CSC23C(=O)N(Cc2ccccc2)c2ccccc23)cc1 (stereo unspecified)	G9a block inconclusive (no result: L3MBTL1 inh)
O=C(CCn1c(=O)c2cccn2c2cccnc21)NCc1ccc(Cl)cc1	none (no result: L3MBTL1 inh)
COc1cccc(N2C(=O)CC(N3CCN(C(=O)c4ccco4)CC3)C2=O)c1 (stereo unspecified)	G9a block inconclusive (no result: L3MBTL1 inh)
O=C(c1cc([N+](=O)[O-])ccc1Cl)N1CCN(c2ccc(F)cc2)CC1	G9a block 45µM
CCN(C(=O)Cn1c(=O)n(-c2ccccc2)c(=O)c2ccc(C(=O)NCc3ccc4c(c3)OCO4)cc21)c1cccc(C)c1	none (no result: L3MBTL1 inh)
O=S(=O)(Nc1cc2nc3ccccc3nc2n1Cc1ccccc1)c1ccc(Cl)cc1	L3MBTL1 inh 4µM
O=C1NC(=O)/C(=C\c2ccc(Br)o2)S1	JMJD2A Tudor inconclusive, G9a block 45µM (no result: L3MBTL1 inh)
CCOC(=O)c1c(NC(=O)C2CCCO2)sc(C(=O)OC(C)(C)C)c1C (stereo unspecified)	JMJD2A Tudor inconclusive, G9a block 3.5µM, HP1b binding inh inconclusive (no result: L3MBTL1 inh)
Cc1ccc(OCC(=O)NC(=S)Nc2ccccn2)c(Br)c1	G9a block inconclusive (no result: L3MBTL1 inh)
C#CCOCCOCCOCCNc1nc(N2CCN(C(=O)CCCCCCCCCCNC(=O)[C@H](CCCCN)n3cc(CCCC(=O)O)nn3)CC2)nc(N2CCN(C(=O)CCCCCCCCCCNC(=O)[C@H](CCCN=C(N)N)n3cc(C[C@@H](C)CC)nn3)CC2)n1	BAZ2B block 50µM, JMJD2A Tudor 56µM
COCCSc1ccccc1C(=O)Nc1ccccc1C(C)C	G9a block 5µM
CCOc1ccc(/C=C/C(=O)c2cc(Br)ccc(=O)c2O)cc1	BAZ2B block 45µM, JMJD2A Tudor 50µM, G9a block 7.9µM
O=C1OCCC1(c1ccccc1)c1ccccc1	none
O=c1oc2c3c(ccc2c2ccccc12)OCN(Cc1ccc(Cl)cc1)C3	G9a block 1.4µM (no result: L3MBTL1 inh)
COc1ccc(NC2CCCN(C(=O)c3cccs3)C2)cc1 (stereo unspecified)	BAZ2B block inconclusive, G9a block 50µM (no result: L3MBTL1 inh)
Cc1cc(C(C)(C)C)ccc1OCCn1ccnc1	BAZ2B block 35.5µM, JMJD2A Tudor 14.1µM, G9a block 22.4µM, HP1b binding inh inconclusive (no result: L3MBTL1 inh)
Cc1ccc2ncc(C(=O)NC(C)c3ccccc3)c(=O)n2c1 (stereo unspecified)	none (no result: L3MBTL1 inh)

Screening data: PubChem, National Center for Advancing Translational Sciences (NCATS)
